# KB-3-1 cytotox – kills parental KB-3-1 adenocarcinoma cells; KB-3-1 viability, CellTiter-Glo ATP luminescence, 72 h; Potency, µM (titrated, usually from 46.1 µM), usual class: cytotoxic; 1.4% of 400,000 active; AID 1347075; also: % is scaled to controls: 0 for no effect and ±100 for the full control effect; nearly all actives have a fitted effect of over 60% in size
#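 Cytotoxicity measured as CellTiter-Glo luminescence after 72 h at 37 C. Compound titrations were pinned onto drug-naive KB-3-1 parental adenocarcinoma cells grown in DMEM with 10% FBS, and normalized data fitted to concentration-response curves.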
# TGFb SMAD3 inh – blocks TGF-b signaling. HepG2 CAGA-GFP TGF-b/SMAD3 reporter, GFP fluorescence, 18 h; TGF-beta stimulated, 500 pg/mL final. Potency, µM (series often up to 46.1 µM), without a hit: at the highest dose activity, negative = inhibition, most hits filed as inhibitors. 1.2% of 410,000 active. AID 588855; also: % is scaled to controls: 0 for no effect and ±100 for the full control effect; nearly all actives have a fitted effect of over 65% in size
#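 First, reporter cells (HEPG2 CAGA-GFP) rested 2 h at 37 degrees C. Next, compounds were pinned in and TGF-beta added to 500 pg/mL final. After 18 h, GFP was imaged per cell and summed per well.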
# KB-V1 cytotox – KB-V1 MDR subline cytotoxicity; KB-V1 MDR cells viability, CellTiter-Glo, 72 h; Potency, µM (series often up to 46.1 µM), most hits filed as cytotoxic; 3.4% of 400,000 active; AID 1347076; also: % is scaled to controls: 0 for no effect and ±100 for the full control effect; nearly all actives have a fitted effect of over 60% in size
#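 Following 72 h at 37 degrees C with compound, KB-V1 cell viability was read by CellTiter-Glo luminescence, medium being phenol-red-free DMEM plus 10% FBS; concentration-response parameters came from normalized, curve-fitted qHTS data.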
# HT1080 IDH1KD tx – toxicity to HT-1080 IDH1 knockdown cells (counter line); 2% of 360,000 active; HT-1080 IDH1 knockdown viability, ATP luminescence, 48 h; Potency, µM (titrated, usually from 46.1 µM), without a hit: top-dose activity, negative = toxicity, most hits filed as cytotoxic;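 also: 0% = DMSO wells and -100% = cell-free medium wells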
#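 Using the IDH1-knockdown HT-1080 line run in the same batch and compound series as the NT line, viability after 48 h at 37 °C was determined by CellTiter-Glo luminescence and expressed as % activity.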
# HepG2 tox – HepG2 cytotoxicity, counter-screen for TGF-b inhibitors; AID 588856; Potency, µM (series often up to 46.1 µM), inactives show at the highest dose activity change, negative = cytotoxicity, hits mostly cytotoxic; 0.76% of 410,000 active; HepG2 CAGA-GFP viability, ATP luminescence, 18 h
#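 CellTiter-Glo luminescence gave cytotoxicity after 18 hours at 37 degrees C. The cells were HepG2 CAGA-GFP in 1% FBS DMEM, stimulated with 500 pg/mL TGF-beta after compound addition. %Activity was normalised to no-cell wells (complete cell-killing) and DMSO (no toxicity), and curves were fitted and classified.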
# HT1080-NT tox – kills 2HG-producing HT-1080-NT fibrosarcoma cells | HT-1080-NT fibrosarcoma viability, CellTiter-Glo ATP luminescence, 48 h | Potency, µM (doses to about 46.1 µM), for the others: top-dose activity, negative = less viability, most hits filed as cytotoxic | 1.6% of 360,000 active | AID 686970;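 also: NT is the 2HG producing partner of a matched IDH1 knockdown line; 0% = DMSO-treated cells and -100% = media-only wells without cells; nearly all actives have a fitted effect of over 55% in size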
#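 HT-1080-NT; 750 cells/well; 5% FBS RPMI; 48 h compound, 37 degrees C; CellTiter-Glo luminescence; curve fitting and curve-class assignment.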
# The depositor's hits bear a star; i = inactive; ? = inconclusive; nt = not tested or not shown. Sampled rows, rich in hits. Any-hit rate of the full collection: about 6.6%. Calls follow the shape of the dose curve; as a rule, active = well fitted curve in the direction sought with a large enough effect; inconclusive = small, poorly fitted or top-dose-only effect, or another doubt; inactive = no such curve, though single readings can be large; an effect the other way counts as inactive or inconclusive. Potency is read from the fitted curve at half-maximal effect.
SMILES,KB-3-1 cytotox,TGFb SMAD3 inh,KB-V1 cytotox,HT1080 IDH1KD tx,HepG2 tox,HT1080-NT tox
COc1ccc(S(=O)(=O)N2c3ccccc3OCC2C(C)(C)C)cc1 (stereo not given),i,16%,i,25%,8%,15%
C=C1C(=O)[C@]23C[C@H]1CCC2[C@@]1(C)C(C[C@@H]3O)[C@](C)(C(=O)OC)CC[C@@H]1OC(C)=O (stereo not given in full),?,1µM*,16µM*,1.2µM*,5.6µM*,2.6µM*
CC(=O)C1=CCC(c2ccccc2)N(S(=O)(=O)c2ccc(Cl)cc2)C1 (stereo not given),i,?,i,?,-14%,?
CCOC(=O)N1CCN(Cc2nc3cc(NC(=O)C(C)C)ccc3n2C)CC1,i,8%,i,22%,-13%,23%
O=[N+]([O-])c1ccc(SNc2ccccc2)c([N+](=O)[O-])c1,i,?,23µM*,-12%,0%,-11%
c1ccc(C[n+]2csc3ccccc32)cc1,i,-12%,i,?,-21%,?
Cc1nc(Nc2ccc(Cl)cc2)c2nnn(Cc3ccccc3)c2n1,i,-6%,?,-16%,3%,-25%
Cc1ccc(-n2c(SCC(=O)N3CCCc4ccccc43)nnc2-c2cccnc2)c(C)c1,i,-5%,?,0%,0%,6%
N#CC(C#N)=c1ccc2c(c1)NC1(CCCCC1)N=2,?,?,?,23µM*,-58%,?
Cc1cc(C)cc(N(CC(=O)NC2CCCCC2)C(=O)CCCC(=O)Nc2ccccn2)c1,i,-16%,i,-10%,11µM*,-4%
O=C(NCc1cccc(F)c1)c1ccccc1NC(=O)c1nsc2ccccc12,i,-23%,i,nt,-38%,nt
COc1ccc(NC(=O)/C(Cl)=C(/Cl)S(=O)Cc2ccccc2Cl)cn1 (stereo not given),18µM*,3.5µM*,?,16µM*,11µM*,1.3µM*
CCN(CC)C(=O)CSc1nnc([C@H](Cc2c[nH]c3ccccc23)NC(=O)OC(C)(C)C)o1,i,0%,15µM*,0%,-10%,9%
O=C(C1CCCCC1)N(Cc1cccnc1)c1nc2ccc(Cl)cc2s1,nt,-3%,nt,nt,-5%,nt
CCCCn1c(=O)[nH]c(=O)c2c1nc(Cn1ncc(Cl)c(Cl)c1=O)n2CCC,2.9µM*,6.3µM*,i,12µM*,11µM*,8.2µM*
O=C1CCC(c2ccccc2)=NN1,i,-8%,i,22%,-4%,11%
CCCC1=Nc2cc(C(=O)NCCc3ccc(OCC)cc3)ccc2Sc2ccccc21,?,-8%,i,nt,-12%,nt
Cc1ccc2cc(C)c3nnc(SCC(=O)Nc4nc5c(s4)CCCC5)n3c2c1C,i,-20%,18µM*,-25%,-2%,?
Cc1ccccc1-c1nc(CS(=O)(=O)CC(=O)Nc2c(C)cccc2C)c(C)o1,i,11µM*,i,nt,-62%,nt
CCc1n[nH]c(=S)n1/N=C/c1c(C)nn(-c2ccccc2)c1Cl,?,-1%,1.3µM*,3%,4%,3%
CCOc1cccc(C2C=C(c3ccc4c(c3)OCO4)NC(c3ccc(Br)cc3)N2)c1O (stereo not given),?,?,i,nt,-36%,nt
O=C(/C=C/c1cn(CC(O)CN2CCCCC2)c2ccccc12)c1cccs1 (stereo not given),?,0%,23µM*,?,-44%,?
CC1=CC2C(C(O)CC3(C)C2CC(C)C32OCOC23COCO3)C2(C)C/C(=C\O)C(=O)C=C12 (stereo not given),?,5.6µM*,?,7.3µM*,11µM*,18µM*
Cc1ccccc1-c1noc(-c2cccnc2N2CCN(c3ccccc3)CC2)n1,i,-1%,i,nt,6%,nt
CC(C)c1ccc(O)c(NC(=S)NC(=O)c2ccc3c(c2)OCO3)c1,i,14µM*,i,15µM*,-84%,?
SMILES,KB-3-1 cytotox,TGFb SMAD3 inh,KB-V1 cytotox,HT1080 IDH1KD tx,HepG2 tox,HT1080-NT tox
CCN1C(C(=O)c2ccccc2)=C(OC(=O)c2ccc(Cl)cc2)c2ccccc2S1(=O)=O,nt,11µM*,nt,nt,-57%,nt
O=C(Nc1ccc(N2CCN(C(=O)c3ccccc3)CC2)c(Cl)c1)c1ccc(Br)o1,?,-4%,i,?,-34%,7.1µM*
Cc1cccc(NC(=O)c2ccc(C(=O)Nc3cccc(C)c3)nc2)c1,i,?,?,21µM*,-19%,?
O=C(Cc1ccc(Cl)cc1)NCCc1csc2nc(-c3ccccc3F)nn12,i,-14%,i,nt,-9%,nt
Cc1cccc2c1-c1sc(C(=O)Nc3ccccc3N3CCN(C)CC3)cc1CO2,i,?,?,-30%,16µM*,?
O=C(NC1CCCCC1)c1cccc2c(-c3ccc(F)c(F)c3)coc12,i,-22%,i,-17%,-21%,22%
O=C(NCc1cccc(F)c1)c1ccc2nc(N3CCCCC3)sc2c1,i,23%,?,nt,6%,nt
O=C(CN1CCC(C(O)(c2ccccc2)c2ccccc2)CC1)Nc1cc(Cl)ccc1Cl,i,-5%,18µM*,-16%,-8%,-9%
CC12CCC=CC1=C(C=O)C1C2CCC2(C)C(O)CCC12 (stereo not given),18µM*,0%,?,?,-5%,-9%
CC(=O)c1ccc(NC(=O)c2cn(C)c(=O)c3ccccc23)cc1,i,-4%,?,5%,-37%,7%
O=C(CC1CCCCC1)NCc1ccccn1,i,1%,i,7%,4%,7%
Cc1ccc(C(NC(=O)NC(C)c2ccccc2)C(Cl)(Cl)Cl)cc1F (stereo not given),?,?,21µM*,?,-46%,-27%
CC(C(=O)NC(=O)NC1CCCCC1)N1CCN(c2ccc(O)cc2)CC1 (stereo not given),i,-2%,23µM*,-4%,-21%,2%
C#CCOCCOCCOCCNc1nc(N2CCN(C(=O)CCCCCCCCCCNC(=O)Cn3cc(C[C@@H](C)O)nn3)CC2)nc(N2CCN(C(=O)CCCCCCCCCCNC(=O)[C@H](CCCCN)n3cc(C[C@@H](C)CC)nn3)CC2)n1,?,?,i,21µM*,13µM*,?
Cc1cc(O)c(Sc2ncn[nH]2)cc1NS(=O)(=O)c1ccc(Cl)cc1,?,-8%,i,-8%,-3%,-7%
Cc1ccc2[nH]cc(C(=O)CN3CCN(C)CC3)c2c1,i,5%,i,2%,-9%,7%
O=C(CN1c2ccccc2Sc2ccccc21)NNC(=O)Nc1ccc(Cl)cc1,i,?,i,21µM*,-61%,23µM*
CN1CCN(S(=O)(=O)c2ccc(NC(=O)Nc3cccc(Cl)c3)cc2)CC1,i,?,i,18µM*,-12%,21µM*
Cc1cc(/C=N/n2cnnc2)c(C)n1-c1ccccc1,3.3µM*,-31%,5.8µM*,3%,-6%,-1%

# Assay outcomes: PubChem BioAssay, National Center for Advancing Translational Sciences (NCATS)
